Casp1 inh: allosteric or competitive inhibitors of human caspase-1; Potency, µM (top dose mostly 57.5 µM), actives largely listed as inhibitors; 0.03% of 75,000 active; AID 900; Caspase-1 enzyme, Ac-WEHD-AFC fluorogenic rate; P29466
ERK AVP inh: vasopressin-driven ERK pathway inhibition. AID 995. Potency, µM (titrated, usually from 57.5 µM), actives largely listed as inhibitors. HEK293-V1b, vasopressin-stimulated pERK AlphaScreen. 0.99% of 72,000 active; also: nearly all actives have a fitted effect of over 55% in size
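HEK293 cells stably expressing V1b receptor, preincubated 30 min at 37 °C with compound, then stimulated 5 min with 25 nM vasopressin. Phospho-ERK by AlphaScreen SureFire after 5 h RT; normalized to DMSO and vasopressin; AC50 by Hill fit.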
15-hLO inh: 15-hLO (ALOX15) enzyme inhibition | purified 15hLO-1, xylenol orange hydroperoxide absorbance | Potency, µM (highest dose often 57.1 µM), usual class: inhibitors | P16050 | 1.4% of 74,000 active; also: nearly all actives have a fitted effect of over 55% in size
Target sequence (P16050 whole entry, looked up): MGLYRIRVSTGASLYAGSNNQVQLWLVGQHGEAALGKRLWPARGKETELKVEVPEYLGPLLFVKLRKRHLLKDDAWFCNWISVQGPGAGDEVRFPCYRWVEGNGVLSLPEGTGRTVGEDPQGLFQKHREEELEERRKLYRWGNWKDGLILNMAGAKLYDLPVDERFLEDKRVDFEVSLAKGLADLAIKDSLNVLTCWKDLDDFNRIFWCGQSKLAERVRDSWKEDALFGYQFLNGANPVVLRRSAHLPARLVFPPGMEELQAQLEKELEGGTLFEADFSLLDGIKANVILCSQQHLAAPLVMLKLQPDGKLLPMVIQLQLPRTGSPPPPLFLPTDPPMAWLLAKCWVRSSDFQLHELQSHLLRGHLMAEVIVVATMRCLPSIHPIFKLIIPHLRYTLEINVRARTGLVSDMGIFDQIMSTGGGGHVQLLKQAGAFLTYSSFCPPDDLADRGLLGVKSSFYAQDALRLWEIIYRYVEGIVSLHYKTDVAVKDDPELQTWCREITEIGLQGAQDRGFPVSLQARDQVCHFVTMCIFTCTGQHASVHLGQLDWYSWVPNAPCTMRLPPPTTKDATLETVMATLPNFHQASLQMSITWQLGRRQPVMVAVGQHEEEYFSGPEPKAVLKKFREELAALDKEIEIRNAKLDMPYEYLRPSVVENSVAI
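Purified human 15hLO-1 (40 nM final) in 25 mM Hepes pH 7.5, 0.01% Triton X-100 was preincubated with compound 15 min at room temperature, then reacted 6 min with 50 uM arachidonic acid; hydroperoxide detected by Fe-XO, 573/405 nm absorbance ratio.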
Caspase-7 inhib: caspase-7 (human) inhibition, allosteric or competitive; 0.02% of 75,000 active; P55210; Potency, µM (highest dose often 57.5 µM), usual class: inhibitors; AID 889; recombinant caspase-7, Ac-DEVD-AFC fluorescence rate; active = well fitted inhibition curve with a large enough effect in the main read-out, with a control signal flat, not every such curve was filed as active; inconclusive = small, poorly fitted or top-dose-only effect, or a change in a side signal
Tau filament bind: binds recombinant human tau filaments; recombinant tau filaments, thioflavin S fluorescence, 15 h; filaments grown with octadecylsulfate alongside compound; Potency, µM (doses to about 57.1 µM); 2% of 71,000 active;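 also: actives lower thioflavin S fluorescence by blocking filaments or displacing dye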
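ThS-based fibril read: tau 1 uM final, inducer ODS 30 uM final, 37 C for 15 h, ex 450/em 510 nm.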
A number is an active result; – = inactive; ? = inconclusive; · = not tested or not shown; ! = not active in a repeat; [ ] = another dose, or the depositor's remark. Most compounds without a hit are left out; they make up all but 3.9% or so of the library. Unless noted, calls follow the shape of the dose curve; as a rule, active = well fitted curve in the direction sought with a large enough effect; inconclusive = small, poorly fitted or top-dose-only effect, or another doubt; inactive = no such curve, though single readings can be large; an effect the other way counts as inactive or inconclusive.

SMILES	Casp1 inh	ERK AVP inh	15-hLO inh	Caspase-7 inhib	Tau filament bind
C=CCCCC	–	–	–	–	–
Cc1ccc(C(=O)Cn2c3c(sc2=N)CCCC3)cc1	–	?	?	–	?
O=C(Nc1cccc(N2CCCC2)c1)c1cccs1	–	?	?	–	13µM
N#C/C(C(=O)c1ccccc1)=C1/SC=C(N)N1c1ccccc1	–	–	16µM	–	–
COc1cc2[nH]c(=S)n(C3CCCC3)c(=O)c2cc1OC	–	?	15.8µM	–	–
COc1cccc(-c2nc(N(C)Cc3ccco3)c3ccccc3n2)c1	–	–	10µM	–	–
COc1ccc2ccccc2c1C1CC(=O)N2CN(C3CCCCC3)CSC2=C1C#N (configuration not stated)	–	–	?	–	13µM
CN(C)CCCN1c2ccccc2Sc2ccc3ccccc3c21	–[11.5 µM]	–[11.5 µM]	–[11.4 µM]	–[11.5 µM]	2.5µM
COc1ccc(C2CC(=O)N3CN(c4ccccc4F)CSC3=C2C#N)cc1OC (configuration not stated)	?	?	0.32µM	?	–
Cn1c(CCCOc2ccc(Cl)cc2Cl)nnc1SCC(=O)Nc1nccs1	–	32µM	–	–	–
CC[C@]1(c2ccccc2)NC(=O)N(C)C1=O	–	–	–	–	–
Cc1cc(C)c2nc(N3CCCC(C(=O)N4CCC(C(N)=O)CC4)C3)sc2c1 (configuration not stated)	–	–	–	–	–
Cc1ccccc1OCCCCCNCCO	–	·	–	–	·
COc1cccc2c1NC(C(=O)O)C1CC=CC21 (configuration not stated)	–	–	–	–	–
CCOC(=O)C1=C(N)OC2=C(C(=O)CC(C)(C)C2)C1c1ccco1 (configuration not stated)	–	–	–	–	–
Cc1ccc(C(=O)NC(Cc2c[nH]c3ccccc23)C(=O)O)o1 (configuration not stated)	–	–	–	–	–
c1ccc(C[n+]2cccc(-c3cc4ccccc4[nH]3)c2)cc1	–[11.5 µM]	–[11.5 µM]	–[11.4 µM]	–[11.5 µM]	0.32µM
CCN(CC)CCCC(C)NC(=O)c1ccc(Cc2nc3ccccc3[nH]2)cc1 (configuration not stated)	–	·	–	–	·
CC(C)CCN1CCc2nc(-c3ccccc3)c3c(c2C1)COC(C)C3 (configuration not stated)	–[11.5 µM]	–[11.5 µM]	–[11.4 µM]	–[11.5 µM]	·
Cc1ccc(O)c(N=Nc2ccccc2)n1	–	?	13µM	–	?
CC1(C)C=Cc2c(cc3occ(-c4ccc5c(c4)OCO5)c(=O)c3c2O)O1	–	–	–	–	·
Fc1ccc(OCc2nc(-c3ccc(Br)o3)no2)c(F)c1	–	–	7.9µM	–	–
COc1ccc2sc(NC(=O)CC(C)C)nc2c1	–	?	3.98µM	–	–
C=CCOC(=O)C(C#N)c1nc2ccccc2nc1N1CCN(Cc2ccccc2)CC1 (configuration not stated)	?	?	–	–	1.58µM
CCOc1ccc(-c2nc(C#N)c(N3CCN(C)CC3)o2)cc1	–	?	–	–	–
SMILES	Casp1 inh	ERK AVP inh	15-hLO inh	Caspase-7 inhib	Tau filament bind
COc1ccc(C)cc1N	–	–	–	–	–
COc1ccc(C(=O)N2CCC[C@@]3(CCN(Cc4ccc(C#N)cc4)C3)C2)cc1	–	–	–	–	–
CCOC(=O)NC1(NC2CCCCC2)Oc2ccccc2O1	–	–	25.1µM	–	–
COc1cccc(-c2cc(N(C)Cc3ccco3)ncn2)c1	–	–	–	–	–
c1ccc2nc3c(nc2c1)c1ccccc1n3CCN1CCOCC1	–	–	–	–	13µM
Cc1ccccc1Cn1ccc(NC(=O)CCSc2nc(-c3ccco3)cc(C(F)(F)F)n2)n1	–	–	–	–	–
Cc1cc2c(ccc3[nH]onc32)n1	?	?	20µM	?	–
Cc1ccnc(NC(=O)C2CCN(S(=O)(=O)c3cccc4nsnc34)CC2)c1	–	–	–	–	–
Nc1ccc(Cl)cc1Cl	–	–	–	–	–
Cc1cccc2cc3c(nc12)SC(=NCC1CCCO1)N(Cc1ccco1)C3 (configuration not stated)	–	?	10µM	–	?
Cc1nc(NC2CCCCC2)c2nc(-c3ccccc3)n(CCCN3CCOCC3)c2n1	–	–	32µM	–	–
CC(C)=NO[C@@H](C)c1cc(-c2c(C)cc(C)cc2C)no1	–[11.5 µM]	–[11.5 µM]	–[11.4 µM]	–[11.5 µM]	·
CCOCCCn1c(=N)c(C(N)=S)cc2c(=O)n3cccc(C)c3nc21	·	?	?	?	–
CC(C)COC(=O)C(C#N)c1nc2ccccc2nc1N1CCN(Cc2ccc3c(c2)OCO3)CC1 (configuration not stated)	–	–	–	–	2µM
O=C(Sc1nnc(-c2ccccc2)o1)N1c2ccccc2Sc2ccccc21	–	–	2.51µM	–	–[11.4 µM]
CCOc1ccc(C2C(C#N)=C(N)Oc3n[nH]c(C)c32)cc1OC(=O)C1CC1 (configuration not stated)	–	–	?	–	–
CC(=O)NCCNc1nc(-c2ccccc2Cl)nc2ccccc12	–	–	–	–	–
N#Cc1c(-c2ccco2)cc(-c2cccnc2)nc1N	–	?	7.94µM	–	–
Cc1ccc(C2C(C#N)=C(N)SC(N)=C2C#N)o1	–	–	6.3µM	–	–
O=C(Nc1nc(-c2ccccn2)cs1)c1ccc(S(=O)(=O)N2CCCCC2)cc1	–	25µM	–	–	–
O=C(Nc1nc2ccc(Cl)cc2s1)c1ccc(Br)o1	–	–	–[11.4 µM]	–	–[11.4 µM]
COc1cc2cc3c4c(cc(OC)c(OC)c4c2cc1OC)CCN3C	·	?	–	?	4µM
CNCCCC1c2ccccc2C=Cc2ccccc21	–	–	–	–	5µM!
Cc1nc(NCc2ccccc2)c2nc(-c3ccccc3)n(CCN(C)C)c2n1	–	–	?	–	–
O=S(=O)(NCCOC12CC3CC(CC(C3)C1)C2)c1cccc2nsnc12	–	?	–	–	15.8µM
SMILES	Casp1 inh	ERK AVP inh	15-hLO inh	Caspase-7 inhib	Tau filament bind
COc1ccc(OC)c(N)c1	–	–	–	–	13µM
COCC(=O)N1CCC2(CCCN(c3ccccn3)C2)CC1	–	–	–	–	–
COc1cccc(Cn2c(=O)c(-c3cccs3)nc3cnc(N4CCN(C)CC4)nc32)c1	·	–	–	?	–
CC(=O)Nc1nc2n(n1)C(c1ccc(F)cc1)C=C(c1ccccc1)N2 (configuration not stated)	·	–	?	?	–
CCCC1OC2CC3C4CCC5=CC(=O)C=CC5(C)C4C(O)CC3(C)[C@]2(C(=O)CO)O1 (some centres not stated)	–	–	–	–	·
COCC(C)OC(=O)C(C#N)c1nc2ccccc2nc1N1CCN(Cc2ccccc2)CC1 (configuration not stated)	–	–	–	–	3.16µM
CCN(CC)C(=O)CSc1nc2cc3c(cc2c(=O)n1Cc1ccc2c(c1)OCO2)OCO3	–	–	–	–	–

High-throughput results: PubChem, National Center for Advancing Translational Sciences (NCATS)
